The text below walks through data of PubChem BioAssay (EPA / NIEHS).

Where “and” joins values, the source holds several entries; their conditions need not be identical. Identical values can stand only once. The source holds several records for some structures; these can differ, active in one and inactive in another. Calls of active or inactive are those of the source. Rule for the calls: active = hit-call score of the fitted dose curve at least 0.9, where 1 is the maximum; inactive = score below 0.9.

A short description of the assay: ATG_CRE_CIS: Attagene CIS-FACTORIAL HepG2 Assay for human cAMP Responsive Element (CRE) binding protein 3 (AID 2282926). The note with it: HepG2 CRE cis-reporter, Attagene multiplexed mRNA; actives raise or lower the signal. On the procedure:
ATG_CIS is a cell-based, multiplexed-readout assay that uses HepG2, a human liver cell line, with measurements taken at 24 hours after chemical dosing in a 24-well plate.ATG_CRE_CIS is one of 52 assay component(s) measured or calculated from the ATG_CIS assay. It is designed to make measurements of mRNA induction, a form of inducible reporter, as detected with fluorescence intensity signals by Reverse transcription polymerase chain reaction (RT-PCR) and Capillary electrophoresis technology.Data from the assay component ATG_CRE_CIS was analyzed into 1 assay endpoint. This assay endpoint, ATG_CRE_CIS, was analyzed with bidirectional fitting relative to DMSO as the negative control and baseline of activity. Using a type of inducible reporter, measures of mRNA for gain or loss-of-signal activity can be used to understand the reporter gene at the transcription factor-level as they relate to the gene CREB3. Furthermore, this assay endpoint can be referred to as a primary readout, because this assay has produced multiple assay endpoints where this one serves a reporter gene function. To generalize the intended target to other relatable targets, this assay endpoint is annotated to the dna binding intended target family, where the subfamily is basic leucine zipper.
Human liver HepG2 cells are transiently transfected with multiple reporter transcription units (MRTUs) in 6-well plates using FuGene 6 reagent (Roche; 3 ml FuGene/1 mg DNA). The MRTU constructs are regulated by a cis-regulating element (promoter). […] A major difference between the CIS and TRANS system is that in CIS activities of endogenous TFs are measured, whereas the TRANS assay evaluates changes in activities of exogenous, chimeric NR-Gal4 proteins. […] At the end of 24 hour incubation, total RNA was isolated using TriZol reagent (Invitrogen). The isolated RNA is then reverse-transcribed using oligo(dT) primer and Mo-MLV reverse transcriptase (Invitrogen) with DNAse I (Ambion) treatment for 30 min. The one-tenth of the produced cDNA was amplified by PCR using Taq DNA polymerase (Invitrogen) and two reporter sequence-specific primers. The PCR products were fluorescently labeled by primer extension with 6-arboxyfluorescein (6-FAM) 5'-labeled reporter sequence-specific primer (2 min at 95 C, 20 s at 68 C and 10 min at 72 C) and these products were digested with 5U of HpaI (New England Biolabs) for 2h at 37 C. The fragments were purified using Qiaquick PCR columns (Qiagen), analyzed on an ABI 3130xL genetic analyzer (Applied Biosystems) with peak positions identified by using a set of X-rhodamine (ROX)-labeled MapMarker1000 molecular weight standards (BioVentures). The raw capillary electrophoresis data was processed using Attagraph software (Attagene).
Turning to `COc1ccc(OC)cc1`, the call was inactive.
The same measure, in the same setting: then `Cc1cccc(O)c1`, with “inactive”; and `COc1ccc2[nH]cc(CCNC(C)=O)c2c1`, with “inactive”.
For `CC(=O)c1cccnc1`, the compound was called inactive.
Still for that read-out and setting: then `[Cl][Dy]([Cl])[Cl]`, with “inactive”; and `CCNC(=S)NCC`, with “inactive”.
As for `CCC(C)(C)c1cc(O)c(C(C)(C)CC)cc1O`, the AC50 was 5.39 µM (active).
`CCCCCCCOC(C)=O`: the compound was called inactive.
For `CCCCCCCCCCCCCCCCCC(=O)OCCCCCCCCCCCCCC(C)C`, the call was inactive.
Still for that read-out and setting: then `CC(=O)CCC=C(C)CCC=C(C)C`, with “inactive”.
As to `CCCCCCCCCC(=O)OCC`, the AC50 is 92.2 µM (active).
On to `CCCCCCOc1ccc(O)cc1`, for which the compound was called inactive.
Still for that read-out and setting: the entry for `CCO[Si](CC)(OCC)OCC` is “inactive”; for `N=C1N=C(N)c2ccccc21` it is “inactive”.
The same measure, in the same setting: then `COc1ccc(C(C)=O)cc1`, with “inactive”.
In the case of `O=C(c1ccc(OCCN2CCCCC2)cc1)c1c(-c2ccc(O)cc2)sc2cc(O)ccc12`, the AC50 is 11.1 µM (active) and 14.7 µM (active); the compound was classed as inactive.
`CCCCC1CCCCC(=O)O1` (stereo not given): the outcome was inactive.
Take `C=CC(=O)OCC(CO)(COC(=O)C=C)COC(=O)C=C`: the AC50 is 163 µM (active).
In the case of `OCCN1CCOCC1`, the outcome was inactive.
For the compound `COC(=O)c1cccc(C(=O)OC)c1`, the result was inactive.
Still for that read-out and setting: the entry for `C=COCC1CCC(COC=C)CC1` (stereo not given) is “inactive”; for `CCC(=O)OCC=Cc1ccccc1` it is “inactive”.
On the same count and under the same terms, the entry for `O=C1OC2(c3ccc(O)cc3Oc3cc(O)ccc32)c2ccccc21` is “inactive”.
The same measure, in the same setting: the entry for `CCCO` is “inactive”; for `CCCCCCOC(C)=O` it is “inactive”; for `Cc1cc(N)n(-c2ccccc2)n1` it is “inactive”.
Turning to `C=C1CC[C@H]2O[C@]2(C)CC[C@@H]2[C@@H]1CC2(C)C`, the compound was classed as inactive.
On the same count and under the same terms, then `O=C1CCC(=O)N1`, with “inactive”.
Take `C=C1CC/C=C(\C)CC[C@@H]2[C@@H]1CC2(C)C`: the AC50 is 124 µM (active).
As for `CCCCN(CCCC)CCCCCCN(CCCC)CCCC`, the compound was called inactive.
Still for that read-out and setting: then `CC(C)(C)c1ccc(S)cc1`, with “inactive”; and `ClCCOCCOCCCl`, with “inactive”; and `CC(C)(O)CCc1ccccc1`, with “inactive”.
Same read-out and setting: the entry for `CC12CCC(C1)C(C)(C)C2O` (stereo not given) is “inactive”; for `CCC(C)(CCCC(C)C)OC(C)=O` (stereo not given) it is “inactive”; for `CC1=CC(C)C(C=O)C(C)C1` (stereo not given) (tested in a mixture with another compound) it is “inactive”.
Still for that read-out and setting: then `CC(C)(O)C(=O)c1ccc(OCCO)cc1`, with “inactive”; and `C=C(C)C(=O)OCCN(C)C`, with “inactive”.
Regarding `CC(C)C(=O)OCC=Cc1ccccc1`, the call was inactive.

The AC50 is the concentration giving half of the maximal activity seen.
